The values below come from ChEMBL document CHEMBL1961873, “Compounds: GSK PKIS; Assays: Nanosyn kinase panel” (2012).

Usually inhibition stands for the drop in the measured response relative to a control, in per cent.

Experiment [1] deals with Serine/threonine-protein kinase pim-2 (Homo sapiens) (UniProt Q9P1W9). As to conditions: at 1 µM.
Experiment [2] addresses Serine/threonine-protein kinase pim-3 (Homo sapiens) (UniProt Q86V86). Conditions: at 0.1 µM.
For experiment [3] the target is unchanged. As to conditions: at 1 µM.
Experiment [4] deals with T1, MAP kinase-activated protein kinase 5 (Homo sapiens) (UniProt Q8IW41).
T1 sequence (whole entry): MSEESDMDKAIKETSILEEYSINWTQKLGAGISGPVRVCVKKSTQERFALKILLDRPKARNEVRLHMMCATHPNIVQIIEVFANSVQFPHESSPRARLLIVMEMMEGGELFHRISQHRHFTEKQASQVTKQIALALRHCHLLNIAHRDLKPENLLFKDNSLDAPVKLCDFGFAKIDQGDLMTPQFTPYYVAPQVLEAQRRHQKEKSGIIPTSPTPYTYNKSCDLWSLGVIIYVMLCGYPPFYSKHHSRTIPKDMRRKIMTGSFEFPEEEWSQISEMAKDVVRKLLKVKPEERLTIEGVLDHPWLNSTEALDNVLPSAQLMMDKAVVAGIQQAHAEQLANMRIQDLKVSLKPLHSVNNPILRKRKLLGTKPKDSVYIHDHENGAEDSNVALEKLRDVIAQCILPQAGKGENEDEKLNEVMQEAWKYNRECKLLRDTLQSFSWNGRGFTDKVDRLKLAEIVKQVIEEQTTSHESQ
Conditions: at 0.1 µM.

The target in experiment [5] is T1, MAP kinase-activated protein kinase 5 (Homo sapiens). Conditions: at 1 µM.
Experiment [6] addresses Serine/threonine-protein kinase SIK1 (Homo sapiens) (UniProt P57059). Conditions: at 0.1 µM.
The target is the same in experiment [7]. As to conditions: at 1 µM.
For experiment [8], the target named is Serine/threonine-protein kinase SIK2 (Homo sapiens) (UniProt Q9H0K1). Conditions: at 0.1 µM.
Experiment [9] has the same target. As to conditions: at 1 µM.
The target in experiment [10] is T2, Serine/threonine-protein kinase TBK1 (Homo sapiens) (UniProt Q9UHD2).
T2 sequence (whole entry): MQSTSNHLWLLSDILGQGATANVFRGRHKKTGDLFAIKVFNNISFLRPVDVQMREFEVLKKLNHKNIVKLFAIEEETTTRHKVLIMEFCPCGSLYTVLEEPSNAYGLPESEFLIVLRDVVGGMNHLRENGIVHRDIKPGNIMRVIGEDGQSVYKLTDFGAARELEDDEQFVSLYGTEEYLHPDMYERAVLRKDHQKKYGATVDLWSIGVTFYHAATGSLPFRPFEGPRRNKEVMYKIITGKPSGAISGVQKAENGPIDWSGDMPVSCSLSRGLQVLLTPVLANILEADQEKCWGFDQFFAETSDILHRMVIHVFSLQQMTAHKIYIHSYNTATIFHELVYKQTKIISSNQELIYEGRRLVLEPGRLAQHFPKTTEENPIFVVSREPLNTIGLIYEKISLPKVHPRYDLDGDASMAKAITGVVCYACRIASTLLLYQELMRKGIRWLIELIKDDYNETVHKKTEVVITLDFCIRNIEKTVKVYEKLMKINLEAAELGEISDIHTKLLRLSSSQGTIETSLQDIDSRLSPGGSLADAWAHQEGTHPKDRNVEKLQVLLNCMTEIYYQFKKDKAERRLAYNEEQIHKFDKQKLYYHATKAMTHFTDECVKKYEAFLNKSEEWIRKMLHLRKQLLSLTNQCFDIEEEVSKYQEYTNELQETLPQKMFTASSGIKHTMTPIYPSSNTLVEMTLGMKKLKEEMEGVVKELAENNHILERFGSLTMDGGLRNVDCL
As to conditions: at 0.1 µM.

Experiment [11] addresses T2, Serine/threonine-protein kinase TBK1 (Homo sapiens). As to conditions: at 1 µM.
Experiment [12] concerns the target T3, Testis-specific serine/threonine-protein kinase 1 (Homo sapiens) (UniProt Q9BXA7).
T3 sequence (whole entry): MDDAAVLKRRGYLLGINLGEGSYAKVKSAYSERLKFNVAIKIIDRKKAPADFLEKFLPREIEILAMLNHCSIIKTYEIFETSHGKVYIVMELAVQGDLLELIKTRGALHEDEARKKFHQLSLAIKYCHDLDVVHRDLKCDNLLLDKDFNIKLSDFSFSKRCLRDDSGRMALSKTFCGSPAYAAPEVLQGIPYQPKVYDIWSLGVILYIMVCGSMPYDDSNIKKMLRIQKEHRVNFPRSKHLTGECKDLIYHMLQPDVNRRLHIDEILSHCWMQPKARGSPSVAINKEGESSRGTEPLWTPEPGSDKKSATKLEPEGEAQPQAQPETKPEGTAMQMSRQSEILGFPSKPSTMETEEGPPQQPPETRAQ
As to conditions: at 0.1 µM.

Experiment [13] addresses T3, Testis-specific serine/threonine-protein kinase 1 (Homo sapiens). Conditions: at 1 µM.
The target in experiment [14] is T4, Testis-specific serine/threonine-protein kinase 2 (Homo sapiens) (UniProt Q96PF2).
T4 sequence (whole entry): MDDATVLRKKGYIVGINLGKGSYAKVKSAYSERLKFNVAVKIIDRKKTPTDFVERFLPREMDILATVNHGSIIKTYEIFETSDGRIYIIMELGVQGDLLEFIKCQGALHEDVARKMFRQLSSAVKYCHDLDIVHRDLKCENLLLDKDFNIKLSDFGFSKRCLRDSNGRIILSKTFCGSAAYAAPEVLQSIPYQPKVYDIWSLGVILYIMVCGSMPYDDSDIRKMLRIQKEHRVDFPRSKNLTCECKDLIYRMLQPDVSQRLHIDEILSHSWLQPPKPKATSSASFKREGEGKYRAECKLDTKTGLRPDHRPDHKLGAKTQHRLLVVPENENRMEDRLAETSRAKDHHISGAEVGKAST
As to conditions: at 0.1 µM.

Experiment [15] concerns the target T4, Testis-specific serine/threonine-protein kinase 2 (Homo sapiens). As to conditions: at 1 µM.
Experiment [16] addresses Casein kinase I isoform alpha (Homo sapiens) (UniProt P48729). Conditions: at 0.1 µM.
The target is the same in experiment [17]. As to conditions: at 1 µM.
The target of experiment [18] is Casein kinase I isoform gamma-1 (Homo sapiens) (UniProt Q9HCP0). As to conditions: at 0.1 µM.
For experiment [19] the target is unchanged. Conditions: at 1 µM.
The target in experiment [20] is Casein kinase I isoform gamma-2 (Homo sapiens) (UniProt P78368). Conditions: at 0.1 µM.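 Also: values are mean inhibition figures reported as part of the GSK PKIS dataset.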

“And” between values parts separate entries of the source, which are not always exact repeats. Identical values can stand only once.

Chain of Casein kinase I isoform alpha (Homo sapiens) (P48729 2-337 limits assumed): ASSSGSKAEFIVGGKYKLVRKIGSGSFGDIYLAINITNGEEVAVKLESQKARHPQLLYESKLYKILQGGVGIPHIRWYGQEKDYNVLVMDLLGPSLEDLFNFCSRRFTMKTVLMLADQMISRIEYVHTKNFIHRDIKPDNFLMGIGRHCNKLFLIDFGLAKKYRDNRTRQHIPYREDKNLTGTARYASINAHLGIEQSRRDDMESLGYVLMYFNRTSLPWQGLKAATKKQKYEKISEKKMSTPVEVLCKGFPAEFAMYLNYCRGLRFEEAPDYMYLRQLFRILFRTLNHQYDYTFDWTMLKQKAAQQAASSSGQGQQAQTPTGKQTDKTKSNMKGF
Chain of Serine/threonine-protein kinase pim-2 (Homo sapiens) (Q9P1W9 whole entry, looked up): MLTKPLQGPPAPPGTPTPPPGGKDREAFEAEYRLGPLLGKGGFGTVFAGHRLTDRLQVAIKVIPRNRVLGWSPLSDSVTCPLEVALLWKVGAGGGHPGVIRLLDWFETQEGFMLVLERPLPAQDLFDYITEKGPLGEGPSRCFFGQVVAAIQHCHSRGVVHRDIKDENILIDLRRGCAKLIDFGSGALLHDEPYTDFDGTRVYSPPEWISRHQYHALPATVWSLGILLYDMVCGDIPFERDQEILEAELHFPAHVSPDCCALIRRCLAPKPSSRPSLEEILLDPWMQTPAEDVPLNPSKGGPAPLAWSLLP
Chain of Serine/threonine-protein kinase SIK2 (Homo sapiens) (Q9H0K1 whole entry, looked up): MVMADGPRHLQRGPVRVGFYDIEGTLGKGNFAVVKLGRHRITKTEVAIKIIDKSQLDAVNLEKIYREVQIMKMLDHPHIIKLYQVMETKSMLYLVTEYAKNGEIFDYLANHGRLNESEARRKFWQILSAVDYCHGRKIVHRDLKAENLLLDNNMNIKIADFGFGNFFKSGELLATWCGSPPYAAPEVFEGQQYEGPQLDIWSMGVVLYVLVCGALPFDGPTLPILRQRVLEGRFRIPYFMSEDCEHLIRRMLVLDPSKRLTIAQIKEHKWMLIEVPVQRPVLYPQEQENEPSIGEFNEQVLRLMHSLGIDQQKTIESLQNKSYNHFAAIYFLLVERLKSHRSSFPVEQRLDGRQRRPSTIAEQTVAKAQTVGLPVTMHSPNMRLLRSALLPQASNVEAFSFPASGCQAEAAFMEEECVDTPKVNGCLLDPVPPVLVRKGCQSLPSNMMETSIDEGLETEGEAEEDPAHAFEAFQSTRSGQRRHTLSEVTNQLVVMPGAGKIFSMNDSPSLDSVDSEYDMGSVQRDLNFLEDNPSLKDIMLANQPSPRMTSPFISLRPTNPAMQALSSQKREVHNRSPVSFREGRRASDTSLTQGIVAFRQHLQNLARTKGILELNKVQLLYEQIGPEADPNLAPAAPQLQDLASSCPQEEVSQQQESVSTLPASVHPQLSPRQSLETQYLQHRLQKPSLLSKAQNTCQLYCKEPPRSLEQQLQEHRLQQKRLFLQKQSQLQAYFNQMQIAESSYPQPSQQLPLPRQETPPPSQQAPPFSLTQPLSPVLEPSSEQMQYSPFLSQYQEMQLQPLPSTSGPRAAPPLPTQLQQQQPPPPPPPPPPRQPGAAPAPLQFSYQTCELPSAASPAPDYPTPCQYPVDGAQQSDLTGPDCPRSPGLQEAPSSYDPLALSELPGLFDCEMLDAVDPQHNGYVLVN
Chain of Casein kinase I isoform gamma-1 (Homo sapiens) (Q9HCP0 whole entry, looked up, canonical isoform): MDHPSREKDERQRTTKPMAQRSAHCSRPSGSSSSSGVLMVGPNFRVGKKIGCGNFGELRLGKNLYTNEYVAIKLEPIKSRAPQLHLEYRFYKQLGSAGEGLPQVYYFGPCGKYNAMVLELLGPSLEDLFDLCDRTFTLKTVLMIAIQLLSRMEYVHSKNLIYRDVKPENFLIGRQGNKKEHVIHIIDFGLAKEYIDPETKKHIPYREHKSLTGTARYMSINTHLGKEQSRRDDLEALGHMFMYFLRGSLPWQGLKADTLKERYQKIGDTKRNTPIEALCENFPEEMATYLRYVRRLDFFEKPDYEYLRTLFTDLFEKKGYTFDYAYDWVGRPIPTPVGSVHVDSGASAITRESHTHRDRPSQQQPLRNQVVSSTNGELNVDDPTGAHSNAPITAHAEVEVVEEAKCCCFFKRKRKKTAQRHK
Chain of Serine/threonine-protein kinase SIK1 (Homo sapiens) (P57059 whole entry): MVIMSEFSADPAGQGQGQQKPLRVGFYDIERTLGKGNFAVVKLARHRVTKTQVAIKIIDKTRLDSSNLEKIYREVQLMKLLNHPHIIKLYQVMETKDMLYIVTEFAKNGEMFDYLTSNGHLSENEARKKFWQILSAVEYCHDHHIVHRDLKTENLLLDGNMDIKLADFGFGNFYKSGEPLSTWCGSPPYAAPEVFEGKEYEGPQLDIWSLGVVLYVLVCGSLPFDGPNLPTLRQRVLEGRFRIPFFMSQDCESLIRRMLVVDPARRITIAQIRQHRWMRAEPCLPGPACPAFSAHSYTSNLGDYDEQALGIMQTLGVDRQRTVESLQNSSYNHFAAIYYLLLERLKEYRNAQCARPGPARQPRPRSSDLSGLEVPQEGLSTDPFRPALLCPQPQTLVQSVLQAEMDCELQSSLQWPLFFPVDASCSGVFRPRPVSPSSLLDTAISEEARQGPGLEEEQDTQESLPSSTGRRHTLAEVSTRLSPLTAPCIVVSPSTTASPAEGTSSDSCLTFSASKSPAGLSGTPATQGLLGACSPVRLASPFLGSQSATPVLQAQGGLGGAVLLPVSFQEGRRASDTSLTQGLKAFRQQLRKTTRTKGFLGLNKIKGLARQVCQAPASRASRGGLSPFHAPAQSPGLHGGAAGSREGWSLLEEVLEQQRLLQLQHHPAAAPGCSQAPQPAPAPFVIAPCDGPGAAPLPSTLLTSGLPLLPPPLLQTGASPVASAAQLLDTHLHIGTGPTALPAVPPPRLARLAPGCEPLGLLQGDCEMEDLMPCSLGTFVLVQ
Chain of Casein kinase I isoform gamma-2 (Homo sapiens) (P78368 whole entry, looked up, canonical isoform): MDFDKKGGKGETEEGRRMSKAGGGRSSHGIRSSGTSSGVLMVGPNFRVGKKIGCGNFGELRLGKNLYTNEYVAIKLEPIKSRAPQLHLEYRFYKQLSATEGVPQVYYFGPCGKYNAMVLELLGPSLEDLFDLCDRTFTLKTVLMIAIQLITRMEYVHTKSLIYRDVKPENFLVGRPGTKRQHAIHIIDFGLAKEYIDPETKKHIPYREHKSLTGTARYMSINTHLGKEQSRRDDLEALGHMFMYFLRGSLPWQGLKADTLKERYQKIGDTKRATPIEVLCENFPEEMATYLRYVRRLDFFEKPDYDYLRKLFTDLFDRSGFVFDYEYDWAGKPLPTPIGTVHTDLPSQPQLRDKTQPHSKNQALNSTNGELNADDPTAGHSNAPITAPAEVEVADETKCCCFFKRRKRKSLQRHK

On to `CN(c1ccc(NC(=O)NCCN2CCOCC2)cc1)c1ccnc(Nc2ccc(CS(C)(=O)=O)cc2)n1`, for which the inhibition in experiment [1] came to 0.65%; in [2], 0.45%; in [3], 2%; in [4] it was 1.83%; in experiment [5] it was 3.14%; in experiment [6], 2.8%. Besides, the inhibition worked out at 17.4% in experiment [7]; 9.27% in experiment [8]; 11.2% in experiment [9]; 1.55% in experiment [10]; 4.49% in experiment [11]; 4.48% in experiment [12]. For the same molecule, the inhibition in experiment [13] stood at 5.87%; in [14], 4.78%; in experiment [15] it was 3.15%; in experiment [16], 1.71%; in experiment [17], 2.52%; in [18], 2.63%. The inhibition in experiment [19] was found to be 3.24%; in experiment [20], 3.34%.
As for `Fc1ccc(Nc2nccc(-c3c(-c4ccc(C(F)(F)F)cc4)nn4ncccc34)n2)cc1F`, the inhibition in experiment [1] was 5.02%; in [2] it was -0.88%; in experiment [3], -1%; in [4] it was 0.6%; in [5], -0.23%; in experiment [6], 5.43%. Besides, the inhibition was 3.1% in experiment [7]; 3.76% in experiment [8]; 2.08% in experiment [9]; -0.07% in experiment [10]; 5.12% in experiment [11]; 2.94% in [12]. Besides, the inhibition is 0.83% in experiment [13]; 0.43% in experiment [14]; -1.83% in experiment [15]; 8.3% in experiment [16]; 5.37% in experiment [17]; 3.69% in [18]. The inhibition was found to be 4.68% in [19] and 1.53% in [20].
`COc1cc(N2CCN(C(C)C)CC2)ccc1Nc1nc(Nc2cccc(F)c2C(=O)O)c2cc[nH]c2n1`: the inhibition is 0.53% in experiment [1]; 1% in experiment [2]; 5.92% in [3]; 1.35% in experiment [4]; 2.28% in [5]; 2.77% in experiment [6]. In addition, the inhibition is 7.48% in experiment [7]; 5.27% in experiment [8]; 4.22% in experiment [9]; 4.45% in experiment [10]; 6.19% in [11]; 21.1% in experiment [12]. In addition, the inhibition is 70.9% in experiment [13]; 9.88% in experiment [14]; 49.2% in experiment [15]; 6.82% in experiment [16]; 7.9% in experiment [17]; 3.56% in experiment [18]. Further, the inhibition came to 5.73% in [19] and 2.68% in experiment [20].
For the molecule `Nc1ncnc2occ(-c3ccc(NC(=O)Nc4cc(C(F)(F)F)ccc4F)cc3)c12`, the inhibition in [1] was 0.09% and 1.14%; in experiment [2] it was 0.34% and 0.04%; in experiment [3] it was -1.35% and 1.44%; in experiment [4], -0.03% and -0.81%; in experiment [5], -1.65% and -0.72%; in experiment [6], 5.31% and -3.84%. Also, the inhibition was 6.74% and 3.25% in [7]; 6.29% and -4.61% in experiment [8]; 1.48% and -6.22% in experiment [9]; 0.47% and 0.44% in [10]; 6.12% and 3.01% in [11]; 0.74% and -0.54% in experiment [12]. In addition, the inhibition was -2.13% and 0.25% in experiment [13]; 0.34% and -1.88% in experiment [14]; -2.39% and -1.51% in [15]; -0.66% and -1.83% in [16]; 4.18% and -1.62% in experiment [17]; 1.37% and -1.43% in experiment [18]. Also, the inhibition in experiment [19] is 5.11% and 0.87%; in experiment [20], 0.83% and -2.39%.
In the case of `Cn1c(-c2nonc2N)nc2cnccc21`, the inhibition is 1.87% in experiment [1]; -0.24% in experiment [2]; 7.16% in experiment [3]; 1.23% in experiment [4]; 0.93% in experiment [5]; 4.82% in [6]. Further, the inhibition in [7] was 8.47%; in experiment [8], 5.17%; in experiment [9], -0.26%; in experiment [10], 1.34%; in [11], 7.42%; in [12] it was 3.15%. In addition, the inhibition was 3.81% in experiment [13]; 2.01% in experiment [14]; 0.12% in [15]; 3.34% in [16]; 6.21% in [17]; 2.61% in [18]. Besides, the figures for the inhibition in experiment [19] and in experiment [20] were 2.68% and 2.2%, respectively.
Consider `CS(=O)(=O)CCNCc1ccc(-c2ccc3ncnc(Nc4ccc(OCc5cccc(C(F)(F)F)c5)cc4)c3c2)o1`, for which the inhibition in [1] is -0.48%; in [2], 1.17%; in [3], 4.36%; in experiment [4], 1.34%; in [5] it was 1.44%; in experiment [6] it was 1.69%. The inhibition in [7] was found to be 7.19%; in experiment [8], 6.4%; in [9] it was 8%; in experiment [10], 3.15%; in experiment [11], 6.44%; in [12], 5.83%. The inhibition in [13] is 4.35%; in experiment [14], 2.31%; in experiment [15], 2.41%; in experiment [16] it was 5.05%; in [17], 6.4%; in experiment [18] it was 3.46%. Further, the inhibition in experiment [19] turned out to be 4.57%; in experiment [20] it was 3.14%.
For `O=C(O[C@H]1CN[C@H](C#Cc2cc3ncnc(Nc4ccc(OCc5cccc(F)c5)c(Cl)c4)c3s2)C1)N1CCOCC1`, the inhibition in [1] came to 0.28%; in experiment [2], 0.37%; in [3], 1.35%; in experiment [4], 2.46%; in experiment [5] it was 4.32%; in experiment [6], 2.74%. The inhibition in experiment [7] was 9.18%; in experiment [8] it was 8.56%; in experiment [9], 11.1%; in experiment [10], 1.96%; in experiment [11], 2.81%; in experiment [12], 4.44%. Further, the inhibition in [13] came out at 7.27%; in [14] it was 3.43%; in experiment [15] it was 5.27%; in [16], 2.97%; in [17], 4.43%; in experiment [18] it was 4.56%. Besides, the inhibition in experiment [19] came out at 5.41%; in [20], 4.99%.
